The results in this text go back to PubChem BioAssay (NCATS).

Molecules are shown by their SMILES. Values without a mark were called inactive. The call rests on the fitted dose curve; in most records, active means well fitted curve in the direction sought with a large enough effect; inconclusive means small, poorly fitted or top-dose-only effect, or another doubt; inactive means no such curve, though single readings can be large or run the other way.

Sequence of Hexokinase-4 (Homo sapiens) + Glucokinase regulatory protein (Homo sapiens) (P35557 whole entry, looked up): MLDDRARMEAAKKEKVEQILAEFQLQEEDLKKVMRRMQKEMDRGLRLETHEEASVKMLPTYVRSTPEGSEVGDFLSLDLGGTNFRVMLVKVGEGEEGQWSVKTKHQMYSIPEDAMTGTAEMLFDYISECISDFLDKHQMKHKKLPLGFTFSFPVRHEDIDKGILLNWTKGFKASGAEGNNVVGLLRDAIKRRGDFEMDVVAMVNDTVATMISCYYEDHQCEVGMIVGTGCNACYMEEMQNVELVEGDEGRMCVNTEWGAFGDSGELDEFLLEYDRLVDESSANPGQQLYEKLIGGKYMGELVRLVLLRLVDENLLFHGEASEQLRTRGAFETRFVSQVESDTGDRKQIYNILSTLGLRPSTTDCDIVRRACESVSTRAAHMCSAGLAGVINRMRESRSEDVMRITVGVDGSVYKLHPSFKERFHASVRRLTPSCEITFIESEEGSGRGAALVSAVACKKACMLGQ
Sequence of Hexokinase-4 (Homo sapiens) + Glucokinase regulatory protein (Homo sapiens) (Q14397 whole entry, looked up): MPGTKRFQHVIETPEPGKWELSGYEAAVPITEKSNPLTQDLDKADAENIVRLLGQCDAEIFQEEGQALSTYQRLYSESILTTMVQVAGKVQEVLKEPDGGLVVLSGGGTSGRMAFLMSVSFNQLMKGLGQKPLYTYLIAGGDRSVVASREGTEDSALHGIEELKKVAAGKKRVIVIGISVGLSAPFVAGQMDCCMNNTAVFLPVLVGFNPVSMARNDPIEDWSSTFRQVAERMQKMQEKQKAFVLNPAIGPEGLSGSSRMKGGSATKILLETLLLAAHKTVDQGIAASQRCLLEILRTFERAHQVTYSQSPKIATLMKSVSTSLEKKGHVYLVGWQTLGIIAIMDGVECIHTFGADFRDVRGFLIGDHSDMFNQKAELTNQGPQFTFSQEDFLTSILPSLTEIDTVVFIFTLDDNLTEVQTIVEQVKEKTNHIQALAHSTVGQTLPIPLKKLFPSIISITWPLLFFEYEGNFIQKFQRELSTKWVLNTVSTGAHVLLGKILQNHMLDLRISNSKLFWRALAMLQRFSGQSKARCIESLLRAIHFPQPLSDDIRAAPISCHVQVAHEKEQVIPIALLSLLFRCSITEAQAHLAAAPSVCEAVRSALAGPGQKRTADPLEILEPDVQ

This test has as its target Hexokinase-4 (Homo sapiens) + Glucokinase regulatory protein (Homo sapiens) (UniProt P35557+Q14397). Description: qHTS assay for inhibitors of recombinant human GCK-GKRP interaction: ADP-Glo assay (AID 743206).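 Further: plate controls were DMSO plus enzyme for no effect and no enzyme for full effect.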 The note with it: ADP-Glo luminescence, 60 min; series mostly up to 76.9 µM; activity, positive = activation: at the top concentration. The gist of the method:
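GST-GCK and FLAG-GKRP (15 nM each in the dispensed mix, with 2 uM S6P) react with 0.4 mM ATP and 5 mM glucose (final) in Hepes pH 7.6 for 60 min at room temperature. ADP is measured by ADP-Glo luminescence.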
In general terms: Quantitative high-throughput screening tests each substance at several concentrations.
As to `Nc1ccc(CCNc2ncnc3c2ncn3C2OC(CO)C(O)C2O)cc1` (stereo not drawn), the “activity, positive = activation” value was 2.28%. Consider `CCCCCCN(CCCCCC)C(=O)Cc1c(-c2ccc(F)cc2)[nH]c2ccccc12`, for which the “activity, positive = activation” value was 1.77%. In the case of `N[C@H](C(=O)O)[C@H](O)C(=O)O`, the “activity, positive = activation” value was 1.13%. With `CNc1ncnc2c1ncn2[C@H]1C[C@H](OP(=O)(O)O)[C@@H](COP(=O)(O)O)O1`, the “activity, positive = activation” value was 4.58%. Turning to `O=c1[nH]ccc2c(O)cccc12`, the “activity, positive = activation” value is 5.1%. On to `O=C1Cc2c([nH]c3ccc(Br)cc23)-c2ccccc2N1`, for which the “activity, positive = activation” value was -0.432%. On to `C=C1C(=O)O[C@@H]2[C@H]3O[C@]3(C)CCC=C(C)CC[C@@H]12`, for which the “activity, positive = activation” value was 0.14%. Then `N#CC(C#N)=C(N)/C(C#N)=C/c1ccc(O)cc1`, with 1.41%; and `CC[C@H](NC(=O)c1c(C)c(-c2ccccc2)nc2ccccc12)c1ccccc1`, with 1.98%; and `C[C@H](O)C(=O)C1=Nc2c(nc(N)[nH]c2=O)NC1`, with 3.56%. Then `CCN1C(=O)C=CC1=O`, with 3.78%; and `CNCCc1cnc(CCC(c2ccccc2)c2ccccc2)[nH]1`, with 2.24%. With `COc1cc(C(O)CO)ccc1O` (stereo not drawn), the “activity, positive = activation” value was 1.56%. In the case of `NC1C=CC=C(C(=O)O)C1` (stereo not drawn), the “activity, positive = activation” value is 0.598%.

On to `O=C(O)/C=C/c1cnc[nH]1`, for which the “activity, positive = activation” value is -0.552%. For the compound `CN1CCC2(CCN3CCc4c(oc5ccccc45)C3C2)N(C)C1=O` (stereo not drawn), the “activity, positive = activation” value is 1.27%. In the case of `CN1Cc2sccc2C(c2ccc(O)c(O)c2)C1` (stereo not drawn), the “activity, positive = activation” value was 1.12%. On to `C=C1C[C@@]23CC[C@H]4[C@@](C)(CCC[C@@]4(C)C(=O)O)[C@@H]2CC[C@]1(O)C3`, for which the “activity, positive = activation” value was 2.83%.

For `Cc1nc2n(c(=O)c1CCN1CCC(c3noc4cc(F)ccc34)CC1)CCCC2O` (stereo not drawn), the “activity, positive = activation” value is -2.6%. Then `[N-]=[N+]=Nc1ccc(C(=O)CSC[C@H](NC(=O)CC[C@H](N)C(=O)O)C(=O)NCC(=O)O)cc1`, with 21.5%; and `N#Cc1cc2nc(O)c(O)nc2cc1[N+](=O)[O-]`, with 1.77%. The result for `NOCC(=O)O` reads 5.24%; that for `c1ccc(C(NCCNC(c2ccccc2)c2ccccc2)c2ccccc2)cc1`, 0.346%. `Cc1cc(Cn2cnc3c2C[C@@H](C(=O)O)N(C(=O)C(c2ccccc2)c2ccccc2)C3)ccc1N`: the “activity, positive = activation” value is -1.95%. As to `N[C@H](C(=O)O)[C@H]1C[C@@H]1C(=O)O`, the “activity, positive = activation” value is 3.09%. With `CCN(CC)CCCCCCCCOC(=O)c1cc(OC)c(OC)c(OC)c1`, the “activity, positive = activation” value was 3.28%. As to `Nc1ncnc2c1nc(Br)n2C1OC2COP(=O)(O)O[C@@H]2C1O` (stereo partly drawn), the “activity, positive = activation” value was 5.53%. With `COc1cc(C(O)C(=O)O)ccc1O` (stereo not drawn), the “activity, positive = activation” value was 1.86%. For the compound `CC(C)C[C@H](NC(=O)C1OC1C(=O)O)C(=O)NCCCCN=C(N)N` (stereo partly drawn), the “activity, positive = activation” value is -4.03%.

In the case of `COCc1nc2c([nH]1)c(=O)n(C)c(=O)n2CC(C)C`, the “activity, positive = activation” value is 3.78%. Consider `CC(=O)NCCc1c[nH]c2ccc(O)cc12`, for which the “activity, positive = activation” value was 3.78%. Regarding `N[C@@H](Cc1ccc(F)cc1)C(=O)O`, the “activity, positive = activation” value is 0.0311%.

In the case of `NC1CCN(O)C1=O` (stereo not drawn), the “activity, positive = activation” value is 2.68%. For `NC(C(=O)N[C@@H]1C(=O)N2C(C(=O)O)=C(Cl)CS[C@H]12)c1ccccc1` (stereo partly drawn), the “activity, positive = activation” value was 3.13%. Then `O=C1C2C=CC=CC2=NC(=S)N1CCN1CCC(=C(c2ccc(F)cc2)c2ccc(F)cc2)CC1` (stereo not drawn), with -2.75%; and `OCC1NCC(O)C(O)C1O` (stereo not drawn), with 2.88%; and `CSC(N)=NCCC[C@H](N)C(=O)O`, with 0.195%.

In the case of `CC1C(=O)N(C)C(=O)c2nc[nH]c21` (stereo not drawn), the “activity, positive = activation” value is 3.57%.
